The source of these data is PubChem BioAssay (NCATS).

Inconclusive results are not listed. A call without a number means that no potency is given here. Active and inactive are the calls of the source. Calls come from the whole dose curve; as a rule, active = well fitted inhibition curve with a large enough effect; inconclusive = small, poorly fitted or top-dose-only effect, or effect the other way; inactive = flat fitted curve, though single readings scatter.
Potency is the fitted concentration of half-maximal effect.

A short description of the test: Quantitative high throughput screen for delayed death inhibitors of the malarial parasite plastid, 48 hour incubation (AID 488752). Note: nearly all actives have a fitted effect of over 65% in size. Particulars: Plasmodium falciparum growth; series mostly up to 28.7 µM. The source says:
NIH Molecular Libraries Probe Production Network [MLPCN]
NIH Chemical Genomics Center [NCGC]
Assay Provider: David Fidock and Eric Ekland, Columbia University
The goal of this screen is to discover new antimalarial compounds that act by inhibiting the development of the apicoplast in the malarial parasite Plasmodium falciparum. The biochemical processes that make this organelle essential for erythrocytic stage parasites are not well understood. However, antibiotics, such as azithromycin and tetracycline, which target the apicoplast translational machinery, have a potent antimalarial effect.
We have developed a cell-based assay that measures parasite growth based on the expression of an integrated copy of a firefly luciferase reporter. To detect small molecules that cause this 'delayed death' phenotype, erythrocytes infected with the luciferase-expressing parasites were incubated with compounds for either one or two generations, corresponding to 48 and 96 hours, respectively. Compounds that inhibit parasite growth in the second generation, but not the first, should be enriched in antimalarials that target the apicoplast. Growth inhibition is detected by a decrease in luciferase activity
Four microliters of culture medium (RPMI 1640 with 0.5% w/v Albumax (GIBCO), 24 mM sodium bicarbonate and 10 ug/mL gentamycin) were dispensed by a Multi-drop Combi into white solid 1536-well plates (Grenier) and 23 nL compound was added by a pin tool. Four microliters of infected erythrocytes (2% hematocrit, 0.1% parasitemia final concentration) in culture medium were dispensed and the plates incubated for 48 hours at 37 C in 5% CO2. Two microliters of luciferase detection reagent was added and luminescence was detected by a ViewLux (PerkinElmer) reader
`NCC#Cc1ccccc1`: the Potency entry is “inactive”.
To `C[C@]12CC[C@H](O)CC1=CCC1C2CC[C@]2(C)C(=O)CC[C@@H]12` (stereo partly drawn) belongs “inactive”; to `CC(C)[C@@]1(NC(=O)[C@@H]2C[C@@H]3c4cccc5[nH]cc(c45)C[C@H]3N(C)C2)O[C@@]2(O)C3CCCN3C(=O)[C@H](Cc3ccccc3)N2C1=O` (stereo partly drawn), 1.65 µM (active).
As for `C[C@]12CC[C@H]3[C@@H](CCC4C[C@H](O)CC[C@@]43C)[C@@H]1CC[C@@H]2O` (stereo partly drawn), the Potency result is “inactive”.
The result for `CCCN1CCCC(c2cccc(O)c2)C1` (stereo not drawn) reads “inactive”.
To `C[C@H]1C2Cc3ccc(O)cc3[C@]1(C)CCN2CC1CC1` belongs “inactive”; to `COc1ccc2c3c1O[C@H]1C(=O)CC[C@@]4(O)C(C2)N(CC2CC2)CCC314` (stereo partly drawn), “inactive”.
On to `C[C@@H]1O[C@@H](O[C@H]2C[C@@H](O)[C@]3(CO)[C@H]4[C@H](O)C[C@]5(C)[C@@H]([C@@H]6COC(=O)C6)CC[C@]5(O)[C@@H]4CC[C@]3(O)C2)[C@H](O)[C@H](O)[C@H]1O`, for which the Potency result is “inactive”.
To `CC12CCC3C(CCC4=C(O)C(=O)CCC43C)C1CCC2=O` (stereo not drawn) belongs “inactive”; to `C[C@]12CC[C@@H](O)CC1CCC1C2CC[C@]2(C)C(=O)CC[C@@H]12` (stereo partly drawn), “inactive”.
The result for `CCCCN1C2CCC1CC(OC(c1ccc(F)cc1)c1ccc(F)cc1)C2` (stereo not drawn) reads 7.38 µM (active); that for `C[C@H]1OC[C@@H](C[N+](C)(C)C)O1`, “inactive”; that for `N#CC(=Cc1ccc(O)c(O)c1)C(N)=S`, “inactive”.
Regarding `C/C=C(/C)C(=O)O[C@H]1C(C)=C2C([C@@H]1OC(=O)CCCCCCC)[C@@](C)(OC(C)=O)C[C@@H](OC(=O)CCC)[C@@]1(O)[C@H]2OC(=O)[C@@]1(C)O` (stereo partly drawn), the Potency is 2.94 µM (active).
The result for `CCc1c(C(=O)OC)ncc2[nH]c3cc(OC)c(OC)cc3c12` reads “inactive”.
The result for `NNCc1cccc(O)c1` reads 7.38 µM (active); that for `Nc1ncnc2c1ncn2[C@@H]1O[C@H](COP(=O)(O)CP(=O)(O)OP(=O)(O)O)[C@H](O)[C@H]1O`, “inactive”.
To `C=CCN1CC[C@@]2(C)c3cc(O)ccc3CC1[C@@H]2C` belongs “inactive”; to `C#CCN(C)C(C)Cc1ccccc1` (stereo not drawn), “inactive”.
Regarding `CCCN1CCc2cc(O)cc3c2C1Cc1ccc(O)c(O)c1-3` (stereo not drawn), the Potency was 8.28 µM (active).
As for `C[C@]12CC[C@H](OS(=O)(=O)O)CC1=CCC1C2CC[C@]2(C)C(=O)CC[C@@H]12` (stereo partly drawn), the Potency entry was “inactive”.
The result for `CCC(CO)NC(=O)[C@@H]1C=C2c3cccc4[nH]cc(c34)C[C@H]2N(C)C1` (stereo partly drawn) reads “inactive”; that for `CCNC(=O)[C@H]1O[C@@H](n2cnc3c(N)ncnc32)[C@H](O)[C@H]1O`, “inactive”; that for `CCCC[N+]1(C)C2CC(OC(=O)C(CO)c3ccccc3)CC1C1OC12` (stereo not drawn), “inactive”.
With `COc1cc(C[C@@H](C)N)c(OC)cc1I`, the Potency entry is “inactive”.
The result for `CCCN(CCC)C(=O)Cc1c(-c2ccc(Cl)cc2)nc2c(Cl)cc(Cl)cn12` reads “inactive”; that for `CCCN(CCC)[C@@H]1CCc2c(F)ccc(O)c2C1`, 2.62 µM (active).
The result for `CN1CCC23CCCC[C@H]2C1Cc1ccc(O)cc13` (stereo partly drawn) reads “inactive”; that for `CC(C)(O)C1C2OC(=O)C1[C@]1(O)C[C@H]3O[C@]34C(=O)O[C@H]2[C@]14C` (stereo partly drawn) (tested in a mixture with another compound), “inactive”.
To `CCCN1CCc2cccc3c2C1Cc1ccc(O)c(O)c1-3` (stereo not drawn) belongs 1.85 µM (active); to `NC(Cn1ccc(=O)[nH]c1=O)C(=O)O` (stereo not drawn), “inactive”.
For `CCCN1CCC[C@@H]2Cc3n[nH]cc3C[C@H]21`, the Potency entry is “inactive”.
Turning to `CCCN1CCC[C@@H](c2cccc(C#N)c2)C1`, the Potency result was “inactive”.
Regarding `C=CCN1CCc2cccc3c2C1Cc1ccc(O)c(O)c1-3` (stereo not drawn), the Potency was 10.4 µM (active).
The result for `O=C(O)C1C2CCC(O2)C1C(=O)O` (stereo not drawn) reads “inactive”; that for `C[N+]1(C)C2CC(OC(=O)C(CO)c3ccccc3)CC1C1OC12` (stereo not drawn), “inactive”; that for `CC1Cc2cc3c(cc2C(c2ccc(N)cc2)=NN1)OCO3` (stereo not drawn), “inactive”.
The result for `COC(=O)C(N)CCCN=C(N)N[N+](=O)[O-]` (stereo not drawn) reads “inactive”.
